“And” between values parts separate entries of the source, which are not always exact repeats. Equal entries are not always repeated. Results filed as inconclusive are left out. A call without a number means that no potency is given here. The source made the active and inactive calls. Unless noted, calls follow the shape of the dose curve; as a rule, active = well fitted curve in the direction sought with a large enough effect in the repeat runs; inconclusive = weak or mixed curves; inactive = no such curve, though single readings can be large; an effect the other way counts as inactive or inconclusive.
Experiments:
[1] = qHTS assay to identify small molecule antagonists of the glucocorticoid receptor (GR) signaling pathway - cell viability counter screen (AID 720693); settings: GR-bla HeLa viability, CellTiter-Glo luminescence, 18 h, with 5 nM dexamethasone present; series mostly up to 58.5 µM; also: nearly all actives have a fitted effect of over 55% in size
[2] = qHTS assay for identifying genotoxic compounds that show differential cytotoxicity against isogenic chicken DT40 cell lines with known DNA damage response pathways - wild type cell line (AID 743012); settings: DT40 wild type chicken cells viability, CellTiter-Glo, 40 h; series mostly up to 68.4 µM; also: nearly all actives have a fitted effect of over 60% in size; also: potency is read from the fitted curve at half-maximal effect
Outline: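 Using parental DT40 (300 cells/well), compounds delivered in DMSO incubate 40 h at 37 C/5% CO2. CellTiter-Glo reagent then stands 30 min at room temperature, and luminescence gives cell viability.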

[3] = qHTS assay for identifying genotoxic compounds that show differential cytotoxicity against isogenic chicken DT40 cell lines with known DNA damage response pathways - Rev3 mutant cell line (AID 743014); settings: chicken DT40 Rev3-/- viability, CellTiter-Glo, 40 h; series mostly up to 68.4 µM; also: nearly all actives have a fitted effect of over 55% in size
[4] = qHTS assay for identifying genotoxic compounds that show differential cytotoxicity against isogenic chicken DT40 cell lines with known DNA damage response pathways - Rad54/Ku70 mutant cell line (AID 743015); settings: DT40 Rad54/Ku70 mutant viability, CellTiter-Glo, 40 h; series mostly up to 66.8 µM; also: nearly all actives have a fitted effect of over 60% in size; also: potency is read from the fitted curve at half-maximal effect
[5] = qHTS assay to identify small molecule antagonists of the androgen receptor (AR) signaling pathway - cell viability counter screen (AID 743033; also: nearly all actives have a fitted effect of over 45% in size); settings: AR-bla HEK293 viability, CellTiter-Glo luminescence, 16 h; series mostly up to 58.5 µM
[6] = qHTS assay to identify small molecule antagonists of the androgen receptor (AR) signaling pathway using the MDA cell line - cell viability counter screen (AID 743041; also: nearly all actives have a fitted effect of over 45% in size); settings: MDA-kb2 viability, CellTiter-Fluor, 16 h, cells co-treated with R1881 androgen agonist; series mostly up to 70.3 µM
Outline: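 MDA-kb2 AR-luc human breast carcinoma cells (MMTV-luciferase, AR/GR responsive) were treated with compounds plus R1881 agonist for 16 h at 37 °C. Viability was read as CellTiter-Fluor fluorescence in the same wells as the reporter assay.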

[7] = qHTS assay to identify small molecule antagonists of the thyroid receptor (TR) signaling pathway - cell viability counter screen (AID 743064); settings: GH3.TRE-Luc viability, CellTiter-Fluor, 24 h; series mostly up to 70.3 µM; also: nearly all actives have a fitted effect of over 50% in size; also: potency is read from the fitted curve at half-maximal effect
Outline: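 GH3.TRE-Luc cells, 4 h pre-plating; cpd + T3 1 nM final; 37 °C 23.5 h; CellTiter-Fluor 30 min; fluorescence read.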

[8] = target: Androgen receptor (Homo sapiens) (UniProt P10275); test: qHTS assay to identify small molecule antagonists of the androgen receptor (AR) signaling pathway (AID 743035; active = well fitted inhibition curve with a large enough effect in the signal ratio in the repeat runs, not every such curve was filed as active; the % refers to the signal ratio); settings: HEK293 AR-UAS-bla, R1881-stimulated, beta-lactamase FRET, 16 h; series mostly up to 58.5 µM
Chain of Androgen receptor (Homo sapiens) (P10275 whole entry, looked up): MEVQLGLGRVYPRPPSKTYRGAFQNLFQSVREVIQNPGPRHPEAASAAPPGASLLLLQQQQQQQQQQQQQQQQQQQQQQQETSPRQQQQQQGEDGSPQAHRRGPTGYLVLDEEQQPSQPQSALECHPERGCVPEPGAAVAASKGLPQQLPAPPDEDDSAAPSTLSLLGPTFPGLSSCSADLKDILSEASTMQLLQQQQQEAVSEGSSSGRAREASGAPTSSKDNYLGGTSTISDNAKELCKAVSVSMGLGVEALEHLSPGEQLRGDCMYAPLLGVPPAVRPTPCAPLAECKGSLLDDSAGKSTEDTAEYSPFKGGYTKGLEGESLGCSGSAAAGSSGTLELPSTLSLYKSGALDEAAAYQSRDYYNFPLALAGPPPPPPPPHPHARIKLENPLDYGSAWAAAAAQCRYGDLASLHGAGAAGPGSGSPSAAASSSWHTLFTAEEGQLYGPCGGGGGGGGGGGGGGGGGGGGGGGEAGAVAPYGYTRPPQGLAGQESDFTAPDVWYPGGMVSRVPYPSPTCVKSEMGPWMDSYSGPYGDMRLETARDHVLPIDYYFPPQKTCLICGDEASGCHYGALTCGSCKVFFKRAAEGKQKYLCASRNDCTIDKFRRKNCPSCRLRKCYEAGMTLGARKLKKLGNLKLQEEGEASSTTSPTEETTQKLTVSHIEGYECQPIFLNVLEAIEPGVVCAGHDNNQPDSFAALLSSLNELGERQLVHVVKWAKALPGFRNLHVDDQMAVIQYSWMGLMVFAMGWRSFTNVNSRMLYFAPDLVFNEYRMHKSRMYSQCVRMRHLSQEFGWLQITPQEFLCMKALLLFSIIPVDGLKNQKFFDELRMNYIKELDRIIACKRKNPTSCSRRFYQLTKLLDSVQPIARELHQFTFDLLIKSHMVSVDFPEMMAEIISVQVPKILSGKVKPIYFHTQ
Outline: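 Using qHTS, AR-UAS-bla GripTite HEK293 cells received compound, then R1881, and were cultured 16 h at 37C/5% CO2 before a 2 h room-temperature LiveBLAzer B/G FRET substrate step and fluorescence measurement.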

[9] = target: Androgen receptor (Homo sapiens) (UniProt P10275); test: qHTS assay to identify small molecule agonists of the androgen receptor (AR) signaling pathway using the MDA cell line (AID 743040; also: nearly all actives have a fitted effect of over 20% in size); settings: MDA-kb2 AR-luc cells, MMTV luciferase, 16 h; series mostly up to 70.3 µM
Outline: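 MDA-kb2 breast carcinoma cells stably carrying an MMTV-driven luciferase reporter (AR- and GR-responsive) were seeded and held 5 h at 37C, 0% CO2, then exposed to compounds in DMSO for 16 h. Luminescence was read 30 min after ONE-Glo addition.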

[10] = target: Androgen receptor (Homo sapiens) (UniProt P10275); test: qHTS assay to identify small molecule antagonists of the androgen receptor (AR) signaling pathway using the MDA cell line (AID 743042; also: nearly all actives have a fitted effect of over 55% in size); settings: MDA-kb2 AR-luc, MMTV luciferase, R1881 antagonist, 16 h; series mostly up to 70.3 µM
Outline: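 MDA-kb2 cells (human breast carcinoma, stably carrying an MMTV-luciferase reporter responsive to AR and GR) were plated at 3,000 cells/well and preincubated 5 hr at 37C, then given compound plus R1881 agonist for 16 h. ONE-Glo luminescence was read.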

| SMILES | Potency [1] | Potency [2] | Potency [3] | Potency [4] | Potency [5] | Potency [6] | Potency [7] | Potency [8] | Potency [9] | Potency [10] |
| --- | --- | --- | --- | --- | --- | --- | --- | --- | --- | --- |
| COC(CC(C)CCCC(C)(C)O)OC (stereo unspecified) | inactive | inactive | inactive | inactive | inactive | inactive | inactive |  |  |  |
| CC(C)(C)S | inactive | inactive | inactive | inactive | inactive |  | inactive |  |  |  |
| CCN(CC)C(=O)N1CCN(C)CC1 | inactive | inactive | inactive | inactive |  | inactive |  |  |  |  |
| O=C1OC[C@H](Cc2cccc(O)c2)[C@H]1Cc1cccc(O)c1 | inactive | inactive | inactive | inactive | inactive | inactive | inactive |  |  |  |
| BrC(Br)C(Br)Br | inactive | inactive |  | inactive | inactive | inactive | inactive | inactive | inactive | inactive |
| CCN(CC)C(=O)/C(C#N)=C/c1cc(O)c(O)c([N+](=O)[O-])c1 | inactive | inactive |  | inactive | inactive | inactive | inactive |  | inactive | inactive |
| COc1ccc(C2C(=O)c3ccccc3C2=O)cc1 | inactive | inactive |  | inactive | inactive | inactive |  |  |  |  |
| CC(C)c1ccc(C#N)cc1 | inactive | inactive |  | inactive | inactive | inactive | inactive |  |  |  |
| COC(=O)CC(C(C)=O)C(=O)OC (stereo unspecified) | inactive | inactive |  | inactive | inactive | inactive |  | inactive | inactive | inactive |
| CC(CCc1ccc(O)cc1)NCCc1ccc(O)c(O)c1 (stereo unspecified) | inactive | 13.3 µM (active) |  | 23.7 µM (active) | inactive |  |  |  |  |  |
| COc1ccc(/C=C/C(=O)c2ccc(OC)cc2OC)cc1 | inactive | 10.6 µM (active) |  | 18.8 µM (active) | inactive | inactive |  |  |  |  |
| COc1ccc(C(=O)NCc2ccc(OCCN(C)C)cc2)cc1OC | inactive | inactive |  | inactive | inactive | inactive |  |  |  |  |
| CC[C@H]1OC(=O)[C@H](C)[C@@H](O[C@H]2C[C@@](C)(OC)[C@@H](O)[C@H](C)O2)[C@H](C)[C@@H](O[C@@H]2O[C@H](C)C[C@H](N(C)C)[C@H]2O)[C@](C)(O)C[C@@H](C)CN(C)[C@H](C)[C@@H](O)[C@]1(C)O | inactive | 3.76 µM (active) and 2.87 µM (active) |  | 3.76 µM (active) and 2.56 µM (active) | inactive | inactive | 29.8 µM (active) and 40.5 µM (active) |  |  |  |
| CC[C@@H](CO)NCCN[C@@H](CC)CO | inactive | inactive |  | inactive | inactive | inactive |  |  |  |  |
